Dicer processing – inhibitors of human Dicer processing of pre-microRNA; z-score at 25 µM; cat-ELCCA pre-miR-21 Dicer processing, chemiluminescence; stronger effect = higher value; 47,000 tested, 6% active; AID 1347074; in the data active = z-score above about 3, passing the limit was not always enough;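 note: plate controls were vehicle for no effect and no enzyme for full effect; higher signal means more uncleaved substrate so more Dicer inhibition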
The depositor's hits bear a star. The full list was thinned out, with hits kept by preference.

SMILES	Dicer processing
COc1c(Cl)cc(Cl)c(OC)c1C(=O)NC(=O)Nc1c(Cl)cc([N+](=O)[O-])cc1Cl	-1
CCOC(=O)c1oc2cccc(OC(C)=O)c2c1C	5.7*
NC(=O)c1nnn(Cc2ccccc2Cl)c1N	0.22
O=C(Cn1cnc2sc3c(c2c1=O)CCCC3)c1ccc(Br)cc1	0.05
Nc1ncnc2sc3c(c12)CCCCC3	1.7
COc1ccc(/C(O)=C2\C(=O)C(=O)N(CCCN(C)C)C2c2ccc(Cl)cc2)cc1 (configuration not stated)	0.62
Clc1ccc(CN2CCN(C3CCCCC3)CC2)cc1	-2.5
C/C(=N\NC(=S)NC(C)(C)C)c1cc(F)ccc1O	1.1
S=C(NCCc1ccccc1)Nc1cccc(Cl)c1Cl	0.28
COc1ccc(NC(CC(=O)C2CC2)c2ccccc2)cc1 (configuration not stated)	-1.4
CC(C)c1ccc(C2/C(=C(\O)c3ccccc3)C(=O)C(=O)N2CCCN2CCOCC2)cc1 (configuration not stated)	-0.59
CN(C)CCNc1ncnc2c1sc1nc3c(cc12)COC(C)(C)C3	0.01
O=C(Nc1ccc(F)cc1F)C(=S)NCc1cccs1	-0.05
N#CC(=C1SCCS1)S(=O)(=O)Cc1ccco1	-0.54
Cn1c(S(=O)(=O)Cc2ccc(Cl)cc2)nc2ccccc21	-0.41
c1ccc(-c2cc(Sc3nnc(-c4ccncc4)n3-c3ccccc3)n3ncnc3n2)cc1	0.93
O=C(O)c1ccc2oc3ccccc3c(=O)c2c1	-1.4
N#CCCN(C(=O)c1ccccc1Cl)C1CCCCC1	-0.52
CC1CC(N(C(=O)c2cccs2)c2ccccc2)c2ccccc2N1C(=O)c1ccco1 (configuration not stated)	-0.43
CS/C(N)=N/N=C(\C)c1ccc(Br)cc1	-0.84
CCOC(=O)C1=C(C)NC2=C(C(=O)CC(C)(C)C2)C1c1ccc(OC)cc1 (configuration not stated)	-1.1
c1nc(N2CCCC2)c2ccsc2n1	-0.74
COCCOC(=O)C1=C(C)NC2=C(C(=O)CC(c3cccs3)C2)C1c1ccc(O)c(OC)c1 (configuration not stated)	2.5
CN1CCc2c(sc3c2C(=O)NC(c2ccc(O)c(O)c2)N3)C1 (configuration not stated)	1.4
S=C(NCC1CC1)N/N=C/c1ccccc1Cl	19
SMILES	Dicer processing
CCc1ccc2c(c1)C(NC(C)=O)C(=O)N2 (configuration not stated)	-1.1
O=C(O)CSc1nnc(-c2cccc(Cl)c2)o1	0.44
O=C1Nc2ccc(Cl)cc2C(c2ccccc2)=Nc2ccccc21	-1.2
CCOC(=O)c1sc2nc(-c3ccccc3OC)nc(C)c2c1C	0.44
Brc1cccc(C2Nc3cccc4cccc(c34)N2)c1	5.2*
CCN1C(=O)c2cccc3c(S(=O)(=O)NC(C(=O)O)C(C)C)ccc1c23 (configuration not stated)	0.08
CC(C)(C)c1cc(NC(=O)C(Cl)Cl)c(C(N)=O)s1	-0.06
CCn1c(SCC(=O)O)nc2ccccc21	3.1*
O=C(Nc1ccc(Cl)cc1)C1CC(=O)N(CCc2ccc(Cl)cc2)C1 (configuration not stated)	0.41
NN/C(=N/S(=O)(=O)c1ccccc1)N1CCCC1	0.81
CCOC(=O)c1c(NC(=O)CN2CCc3ccccc32)sc2c1CCN(C(=O)OCC)C2	-0.43
N#Cc1cccnc1N1CCN(C(=O)Nc2ccccc2)CC1	2.8
C=CCN1CCc2c(cc(O)c(O)c2Br)[C@@H](c2ccccc2)C1	-3.7
Cc1cc2n(n1)C(c1ccc(O)c(O)c1)Nc1c(C)cccc1-2 (configuration not stated)	-0.93
CS/C(=N\S(=O)(=O)c1ccccc1)N1CCCCC1	0.88
COC(=O)c1ccc(Cn2c(C)cc(C)[n+]2C)o1	2.9
O=c1cc(O)c2cc(Br)ccc2o1	0.36
O=C(c1ccco1)c1cn(CCOc2ccc(F)cc2)c2ccccc12	1.6
COC(=O)NC(O)C(=O)c1ccccc1 (configuration not stated)	-0.58
CN1C(=O)C(O)(CC(=O)c2ccc(Cl)cc2)c2ccccc21 (configuration not stated)	3.9*
COC(=O)C1=C(O)CSC1=Nc1ccc(F)cc1	5.1*
O=C(NCc1ccc(F)cc1)c1cnn2c1NC(c1cccs1)CC2C(F)(F)F (configuration not stated)	2.2
Cc1nnc(N2C(=O)C(O)=C(C(=O)c3cccs3)C2c2ccc(F)cc2)s1 (configuration not stated)	3.8*
COc1ccc(-c2nnc(SCc3cccc(Cl)c3)o2)c(OC)c1	-0.48
Cc1ccc2nc3sc4ccc(Cl)cc4n3c(=O)c2c1	-0.55
SMILES	Dicer processing
CC(C)CCC(C(N)=O)C1=NC(C)(C)Cc2ccccc21 (configuration not stated)	-0.38
O=C(C1=C(O)C(=O)N(CCCn2ccnc2)C1c1cccnc1)c1cc2ccccc2o1 (configuration not stated)	-0.82
Cc1c2c(n3c(nc4ccccc43)c1C#N)N(Cc1cccnc1)CC2	-1.2
Cc1ccc(S(=O)(=O)Nc2ccc(Cl)c3cccnc23)cc1	3.2*
CC1CCCCN1C(=O)C1c2ccccc2Oc2ccccc21 (configuration not stated)	1
O=C1N/C(=N/N=C\c2[nH]ncc2Br)SC1c1ccccc1 (configuration not stated)	3.4*
Cc1c(C)c(NC(=O)/C=C/C(=O)O)c(C)c(C)c1NC(=O)/C=C/C(=O)O	3.5*
COc1ccccc1-n1cnc2cc(NCc3ccco3)ccc21	6.5*
CCCCNc1nc2c(c(=O)[nH]c(=O)n2C)n1CC(C)C	9.2
Cc1nc(-c2ccccc2)c2c(=O)cc(-c3ccccc3)[nH]c2n1	1.8
COC(=O)c1scc(C)c1NNC(=O)C(F)(F)F	0.22
CCOc1ccc(/C(O)=C2\C(=O)C(=O)N(Cc3cccnc3)C2c2ccc(O)c(OC)c2)cc1 (configuration not stated)	1
O=C(C1=C(O)C(=O)N(CCN2CCOCC2)C1c1ccncc1)c1cccs1 (configuration not stated)	-2.3
Nc1nc(Nc2ccc(Cl)cc2)n[nH]1	5.4*
CCOC(=O)c1c(NC(=O)CCC(=O)O)sc(C)c1C	2.1
O=c1[nH]c2ccc(S(=O)(=O)NCCc3ccc(F)cc3)cc2[nH]1	1.9
COC(=O)c1ccc(C(=O)Nc2c(C(N)=O)oc3ccccc23)cc1	3.6*
COCCn1c(-c2ccccc2)nc(=S)c2c1CC(C)(C)OC2	-0.39
CSc1c(NC(=O)/C=C\C(=O)O)cccc1C(F)(F)F	-0.03
Cc1ccc(OCc2nc(-c3cccnc3)no2)c(Br)c1	0.49
S=c1[nH]c(=S)c2cnc(N3CCOCC3)nc2[nH]1	3.4*
COC(=O)Cc1nc(NC(=O)c2nc(-c3ccccc3)oc2C)sc1C	0.09
COc1ccc(-c2cn(C(=O)c3cccs3)nc2C)cc1	-0.56
COc1ccc(C2Nc3c(C)cccc3-c3cc(C)nn32)cc1O (configuration not stated)	3.9*
COc1ccc(-c2nnc(SCc3cccc4ccccc34)o2)c(OC)c1	227*
SMILES	Dicer processing
CCCOC(=O)C1=C(C)Nc2nnnn2C1c1ccccc1OCC (configuration not stated)	3.4*
CNC(=S)N/N=C/c1ccc(OC)c(Br)c1	1.2
O=C(NNC(=S)NCCc1ccccc1)c1ccncc1	-0.08
O=C(NN1CC(=O)N(c2cc(Cl)cc(Cl)c2)CC1=O)c1cccs1	-0.11
O=C(CSc1nc2ccccc2o1)c1ccc(Cl)cc1	-0.49
O=C1CC(c2cccs2)Cc2nc(N3CCN(c4ccccc4)CC3)ncc21 (configuration not stated)	-0.19
Cc1cc(NS(=O)(=O)c2ccc(Cl)cc2)no1	0.21
Nc1cccc(-c2cc(C(=O)O)c3ccccc3n2)c1	-0.8
Cc1ccc(NNC(=O)CCc2ccccc2)cc1C	3.5*
O=S(=O)(c1ccccc1)n1nc(-c2ccccc2)nc1NCc1ccc(Cl)cc1	-1.7
c1ccc(NCc2ccc3c(c2)OCO3)cc1	1.4
CCSc1nnc2c(n1)OC(c1ccccc1C)N(C(C)=O)c1ccccc1-2 (configuration not stated)	1.1
CCc1c(C)nc2ccc(Br)cc2c1SCCC(=O)O	3.2*
